# In PubChem BioAssay (NCATS):
# Where “and” joins values, the source holds several entries; their conditions need not be identical. Equal entries are not always repeated. Records with an inconclusive call do not appear. Entries that show only a call come without a potency. Calls of active or inactive are those of the source. Unless noted, calls come from the whole dose curve; as a rule, active = well fitted curve in the direction sought with a large enough effect; inconclusive = small, poorly fitted or top-dose-only effect, or another doubt; inactive = no such curve, though single readings can be large; an effect the other way counts as inactive or inconclusive.
# How the values were obtained:
# [1] = biological target: Calcium and integrin-binding protein 1 (Homo sapiens) (UniProt Q99828); assay: Primary qHTS for Identification of Calcium Integrin Binding Protein 1 (CIB1) Competitor (AID 1508620);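 note: GST tagged CIB1 binding a fluorescein labelled alphaIIb integrin peptide tracer; top concentration of the series differs between compounds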
# Sequence of Calcium and integrin-binding protein 1 (Homo sapiens) (Q99828 whole entry, looked up): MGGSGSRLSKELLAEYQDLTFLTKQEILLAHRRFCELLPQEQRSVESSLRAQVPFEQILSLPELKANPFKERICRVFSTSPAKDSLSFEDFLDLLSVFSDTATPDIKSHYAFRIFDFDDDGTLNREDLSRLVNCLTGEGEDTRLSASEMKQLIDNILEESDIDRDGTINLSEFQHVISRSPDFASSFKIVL
# Summary of the method: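 CIB1-GST (1 uM final) and compound incubated 15 min at room temperature before adding FITC-alphaIIb peptide tracer (100 nM final). Competition for binding read by fluorescence polarization (ex 480, em 540) after another 15 min at room temperature.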
# [2] = biological target: Cytochrome P450 2C9 (Homo sapiens) (UniProt P11712); assay: Cytochrome P450 family 2 subfamily C member 9 (CYP2C9) small molecule antagonists: luciferase biochemical (cell-free) qHTS assay (AID 1645842; active = well fitted curve in the direction sought with a large enough effect in the repeat runs; an effect the other way counts as inactive or inconclusive; note: nearly all actives have a fitted effect of over 55% in size; note: potency is the fitted concentration of half-maximal effect)
# Sequence of Cytochrome P450 2C9 (Homo sapiens) (P11712 whole entry, looked up): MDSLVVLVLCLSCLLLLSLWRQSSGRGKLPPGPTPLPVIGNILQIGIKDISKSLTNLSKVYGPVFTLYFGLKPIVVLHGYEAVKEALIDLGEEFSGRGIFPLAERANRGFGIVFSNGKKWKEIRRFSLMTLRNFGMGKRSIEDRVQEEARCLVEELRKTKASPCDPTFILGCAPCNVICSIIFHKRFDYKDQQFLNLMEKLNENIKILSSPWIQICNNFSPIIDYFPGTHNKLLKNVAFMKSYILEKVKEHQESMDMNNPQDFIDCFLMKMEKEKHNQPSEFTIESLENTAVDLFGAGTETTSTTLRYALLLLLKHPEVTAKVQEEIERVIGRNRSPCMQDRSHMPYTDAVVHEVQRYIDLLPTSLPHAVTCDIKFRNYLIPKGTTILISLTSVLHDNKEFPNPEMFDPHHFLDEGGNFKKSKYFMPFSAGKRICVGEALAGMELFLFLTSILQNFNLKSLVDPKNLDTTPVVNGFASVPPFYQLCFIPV
# Summary of the method: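 P450-Glo CYP2C9 system: proluciferin substrate with enzyme in mix containing 0.4% BSA, 10 min at room temperature, then NADPH regeneration solution added and incubated 1 h at 37C. Detection reagent stopped reaction; luminescence read after 20 min as RLU.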
# [3] = Primary qHTS for inhibitors of nuclear receptor binding SET domain protein 2 (NSD2) in an isogenic RCH-ACV NSD2 p.E1099K mutant (9B) (AID 1645876); note: nearly all actives have a fitted effect of over 70% in size; note: potency is the fitted concentration of half-maximal effect
# [4] = biological target: N-terminal Xaa-Pro-Lys N-methyltransferase 1 (Homo sapiens) (UniProt Q9BV86); assay: Confirmatory qHTS for Inhibitors of N-terminal methyltransferase 1 (NTMT1): MTaseGlo Assay (AID 1645874); note: nearly all actives have a fitted effect of over 65% in size; note: potency is the fitted concentration of half-maximal effect
# Sequence of N-terminal Xaa-Pro-Lys N-methyltransferase 1 (Homo sapiens) (Q9BV86 whole entry, looked up): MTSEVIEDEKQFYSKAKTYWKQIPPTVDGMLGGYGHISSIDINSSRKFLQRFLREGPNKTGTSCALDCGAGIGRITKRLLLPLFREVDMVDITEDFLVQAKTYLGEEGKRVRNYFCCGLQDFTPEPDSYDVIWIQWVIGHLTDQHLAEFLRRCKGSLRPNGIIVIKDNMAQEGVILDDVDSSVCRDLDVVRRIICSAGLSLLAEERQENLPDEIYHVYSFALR
# Summary of the method: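 Inhibition was derived from luminescence after SAH-to-ATP conversion, scaled between no-enzyme and DMSO wells, then fitted by 4-parameter Hill. Conditions: 125 nM NTMT1, 100 uM SAM, 1 uM SPKRIA, 30 min RT.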
Compound,Potency [1],Potency [2],Potency [3],Potency [4]
O=C(NCc1cccc(O)c1)c1cc2cc(F)ccc2[nH]1,inactive,13.5 µM (active),18.3 µM (active),
O=C(NCc1ccc(S(=O)(=O)c2cc(F)cc(F)c2)cc1)c1ccc2nccn2c1,inactive,inactive,inactive,
Cc1cc(NC(=O)Nc2ccc(F)c(F)c2)n(-c2ccccc2)n1,inactive,12 µM (active),inactive,
O=C(c1ccccc1)c1ccc2nc(NC(=O)c3csc(C4CCN(c5ncnc6ccsc56)CC4)n3)[nH]c2c1,inactive,9.52 µM (active),3.25 µM (active),
Cc1cc(Nc2ccc(NC(=O)c3ccc(Nc4ccnc5ccccc45)cc3)cc2)nc(N)n1,inactive,inactive,1.83 µM (active),
COC(=O)N[C@@H](C)CNc1nccc(-c2cn(C(C)C)nc2-c2cc(Cl)cc(NS(C)(=O)=O)c2F)n1,inactive,inactive,inactive,
CC(C)S(=O)(=O)NC[C@H](C)c1ccc(NC(=O)c2cc(F)cc(F)c2)cc1,inactive,7.56 µM (active),inactive,
N#Cc1c(Oc2ccc(F)c(NC(=O)Cc3cccc(C(F)(F)F)c3)c2)ccc2nc(NC(=O)C3CC3)sc12,inactive,0.338 µM (active),0.578 µM (active),
COc1ccccc1Oc1ccc(N(Cc2cccnc2)S(=O)(=O)CC(F)(F)F)cc1,inactive,1.9 µM (active),inactive,
Cc1ccc(C)c(OCCn2cc(C(=O)O)c3ccccc32)c1,inactive,13.5 µM (active),inactive,
Cc1nc(NC(=O)N2CCCC2C(N)=O)sc1-c1csc(C(C)(C)C)n1 (stereo not given),inactive,inactive,4.59 µM (active),
CC(NC(=O)CCc1nc2ccccc2c(=O)[nH]1)c1ccccc1 (stereo not given),inactive,inactive,inactive,
NC[C@@](O)(c1ccc(Cl)cc1)c1ccc(-c2cn[nH]c2)cc1,inactive,1.2 µM (active),6.49 µM (active) and 5.25 µM (active),
CC(=O)NCC(=O)N1C2CCC1c1cc(Nc3ncc(C(F)(F)F)c(NC4CCC4)n3)ccc12 (stereo not given),inactive,9.52 µM (active),0.0728 µM (active),
O=C(Nc1nc2ccccc2n1CCc1ccccc1)c1ccccc1,inactive,8.49 µM (active),6.49 µM (active),
Cc1cc2c(F)c(Oc3ncnn4cc(OCC(C)O)c(C)c34)ccc2[nH]1 (stereo not given),inactive,12 µM (active),4.09 µM (active),
Cc1c[nH]c2nccc(Oc3c(F)cc(Nc4cc(Cl)nc(N)n4)cc3F)c12,inactive,15.1 µM (active),0.728 µM (active),
COc1cc(Br)c(Nc2nc(-c3c(C)nc4ncccn34)cs2)c(Br)c1,inactive,8.49 µM (active),1.45 µM (active),
CC[C@H](CO)Nc1nc(NCc2ccc(-c3ccccn3)cc2)c2ncn(C(C)C)c2n1,inactive,0.19 µM (active),0.459 µM (active),
CCOCc1nc2c(N)nc3ccccc3c2n1CC(C)(C)O,inactive,inactive,inactive,
Nc1ncnc2c1nc(N)n2[C@@H]1O[C@H](CO)[C@@H](O)[C@H]1O,inactive,,1.45 µM (active),inactive
COc1cc2c(cc1O)CC[C@H]1[C@@H]2CC[C@]2(C)[C@H](O)CC[C@@H]12,inactive,,1.45 µM (active),39.8 µM (active)
C[C@@H]1C(=O)O[C@H](C)[C@H]1CC(=O)[C@](C)(O)[C@H]1CC[C@@]2(O)C3=CC(=O)[C@@H]4C[C@@H](O)[C@@H](O)C[C@]4(C)C3CC[C@]12C (stereo not given in full),inactive,,inactive,
CC(Oc1cc(-n2cnc3ccc(CN4CCN(C)CC4)cc32)sc1C(N)=O)c1ccccc1C(F)(F)F (stereo not given),inactive,,0.578 µM (active),21.4 µM (active)
CC(=O)c1cc2c(cc1O)OC(C)(C)C=C2,inactive,,inactive,
COC(=O)C[C@H]1C(C)(C)[C@H](OC(C)=O)C2CC3=C4CC(=O)O[C@@H](c5ccoc5)[C@]4(C)CCC3[C@@]1(C)C2=O (stereo not given in full),inactive,,inactive,
